Screening results deposited in PubChem BioAssay by National Center for Advancing Translational Sciences (NCATS).
A selection: hits, their analogues and other compounds. The true share with any hit is near 2.8%.
POLK inh: inhibitors of human DNA polymerase kappa | Q9UBT6 | purified Pol kappa, fluorescent DNA synthesis assay, 10 min | Potency, µM (top dose mostly 107 µM), inactives show at the highest dose activity, negative = inhibition, actives largely listed as inhibitors | 0.53% of 400,000 active | AID 588579; note: potency is the fitted concentration of half-maximal effect; % is set by controls: 0 for no effect and ±100 for the full control effect
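Fluorescent qHTS in 1536-well format: enzyme (10 nM) and compound sat 15 min at room temperature before 50 nM substrate (final) was added. Signal taken at 0 and 10 min; no-enzyme buffer wells were negative controls.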
POLI inh: inhibitors of human DNA polymerase iota | Q9UNA4 | Pol iota fluorescent replication assay, 10 min | Potency, µM (highest dose often 115 µM), without a hit: top-dose activity, negative = inhibition, actives largely listed as inhibitors | 1% of 390,000 active | AID 588590; note: potency is the fitted concentration of half-maximal effect
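Pol iota at 10 nM preincubated 15 min with compounds at room temperature; reaction started with fluorescent substrate, 50 nM final. Fluorescence read kinetically at 0 and 10 min; buffer-only wells as negative control.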
POLH inh: inhibitors of human DNA polymerase eta; Q9Y253; 1.2% of 390,000 active; Potency, µM (series often up to 114 µM), for inactives: top-dose activity change, negative = inhibition, actives largely listed as inhibitors; recombinant Pol eta, fluorescent DNA replication assay; AID 588591; note: potency is the fitted concentration of half-maximal effect; % is set by controls: 0 for no effect and ±100 for the full control effect
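Pol eta (10 nM) was preincubated with compounds for 15 min at room temperature, after which fluorescent replication substrate (50 nM final) was added to start the reaction. Fluorescence was read kinetically at 0 and 10 min.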
PI5P4K alpha inh: PI5P4K alpha (human) kinase inhibition. max response, %. AID 652105. 1.2% of 330,000 active. P48426. PI5P4Kalpha enzyme, ADP-Glo luminescence, 60 min; stronger effect = lower value; active = max response of -50% or lower; inconclusive = between -30% and -50%; inactive = -30% or higher; note: value at the top dose of about 77 µM; % is set by controls: 0 for no effect and ±100 for the full control effect
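Controls without substrate or without enzyme flank wells where PI5P4Kalpha converts substrate using 5 microM ATP (final). Incubation lasts 60 minutes at room temperature; ADP formed is read by ADP-Glo luminescence.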
PI4K2A inh: blocks human PI4K2A kinase activity; Q9BTU6; purified PI4K2A, ADP-Glo luminescence, 1 h; stronger effect = lower value; 0.13% of 420,000 active; activity change, negative = inhibition, % at 76.9 µM; in the data active = activity change below about -50%; inconclusive = mostly about -30% to -49%;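 note: -100% = wells without enzyme as full effect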
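PI4K2A activity was measured by ADP-Glo luminescence: enzyme (4 ug/mL stock) and phosphatidylinositol (1.2 mM stock) in Tris pH 7.5/MgCl2/EGTA/Triton X-100 buffer were reacted with ATP (300 microM stock) for one hour at ambient temperature.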
Pol beta inh: blocks human DNA polymerase beta activity | Pol beta primer extension/strand displacement, fluorescence kinetic | AID 485314 | Potency, µM (titrated, usually from 114 µM), inactives show at the highest dose activity change, negative = inhibition, actives largely listed as inhibitors | 1.3% of 340,000 active; note: potency is the fitted concentration of half-maximal effect; % is set by controls: 0 for no effect and ±100 for the full control effect
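Kinetic readout of DNA synthesis with strand displacement by Pol beta. Compound and 10 nM enzyme sit 15 min at room temperature; 50 nM substrate starts the reaction, read immediately and at 10 min.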
Numbers without * were called inactive; ? = inconclusive; / = not tested or not shown; ! = a repeat was not active; [ ] = another dose, or the depositor's remark. Unless noted, calls come from the whole dose curve; as a rule, active = well fitted inhibition curve with a large enough effect; inconclusive = small, poorly fitted or top-dose-only effect, or another doubt; inactive = no such curve, though single readings can be large or run the other way.

SMILES	POLK inh	POLI inh	POLH inh	PI5P4K alpha inh	PI4K2A inh	Pol beta inh
C#CCOCCOCCOCCNc1nc(N2CCN(C(=O)CCCCCCCCCCNC(=O)Cn3cc(C[C@@H](C)O)nn3)CC2)nc(N2CCN(C(=O)CCCCCCCCCCNC(=O)[C@H](CCCN=C(N)N)n3cc(C[C@@H](C)CC)nn3)CC2)n1	-12%	25%	?	-76*	-1	/
COc1ccc(-c2cc(=O)c3c(O)cc(O)c(-c4cc(-c5cc(=O)c6c(O)cc(OC)cc6o5)ccc4OC)c3o2)cc1	7%[60.1 µM]	/	/	/	/	/
CCn1c(=N)c(S(=O)(=O)c2ccccc2)cc2c(=O)n3ccccc3nc21	6%	4%	-2%	-11	3	-1%
Oc1cccc(/C=N/c2c(-c3ccco3)nc3ccccn23)c1	-11%	25µM*	-14%	/	-14	1%
O=Cc1ccc(I)cc1	-7%	-6%	/	/	/	/
Cc1ccc(NC(=O)CCc2nnc3ccc(NCc4ccco4)nn23)nc1	-13%	16%	20%	-3	4	-1%
Cc1cc(N2CCOc3ccccc32)nc2ccccc12	/	/	/	/	-7	/
O=C(O)c1cccc(O)c1O	-2%	6%	-23%	-1	1	/
Cn1cccc1Cc1nnc(SCC(=O)NCc2ccco2)n1-c1ccc(F)cc1	-8%	?	-1%	/	-6	-3%
O=C(O)CCc1ccc(-c2cccs2)o1	?	40µM*	45µM*	/	-2	-21%
CCOc1ccc2nc(NC(=O)CSc3nc(-c4ccccc4)c(C#N)c(=O)[nH]3)sc2c1	-19%	?	50µM*	?	1	-27%
O=C(OCc1nnc(-c2ccccc2)o1)c1ccc(Cl)cc1	-3%[60.1 µM]	1%	5%	-5	0	2%
N#C/C(=C\c1ccc(O)c(O)c1)C(=O)NCCCc1ccccc1	?	?	16µM*!	?	0	?
CSS(=O)(=O)c1cccc2cccnc12	-3%	26%	-1%	-91*	6	9%
O=c1c(C(c2ccc(Cl)cc2)c2c(O)nc3n(c2=O)CCS3)c(O)nc2n1CCS2	?	?	89µM*	?	1	-23%
COC(=O)c1c(NC(=O)c2ccccc2)sc(C(=O)c2ccccc2)c1C	-10%	-11%	-5%	15	-2	39%
Cc1occc1C(=O)NCc1ccc(C(=O)O)o1	-2%	-5%	56µM*	/	-6	1%
O=Cc1ccc(N2CCN(S(=O)(=O)c3ccc4c(c3)CC(=O)N4)CC2)cc1	/	/	/	/	-56*	/
CCc1ccc(N2C(=O)CC(N(CC3CCCO3)C(=O)/C=C/C(=O)O)C2=O)cc1 (stereo not drawn)	-15%	-3%	?	0	-1	45µM*
CC(=O)Nc1ccc2c(c1)C(=O)N(C)[C@H]1CC[C@H](CC(=O)NCc3ccc(F)cc3)O[C@@H]1CO2	/	/	/	/	-8	/
O=C1/C(=C\c2ccco2)SC(=S)N1Cc1ccccc1	-11%	-2%	?	-16	1	?
O=C(C1CC1)N1CCc2cc(Br)c(S(=O)(=O)NCCCN3CCCCC3)cc21	/	/	/	/	3	/
CCc1c(C)[nH]c2ccc(OC)cc2c1=S	1%	80%	-21%	-9	-6	-28%
CCCCc1cc(-c2n[nH]c(=S)o2)c2ccccc2n1	-10%	124%	-5%	-56*	11	-5%
CCn1cc(C(=O)Nc2ncccc2O)c(=O)c2cc(F)c(N3CCN(C(=O)c4ccco4)CC3)cc21	-29%	71µM*	-2%	2	-13	-20%
CCc1ccccc1N1C(=O)N(Cc2cc(=O)n3ccccc3n2)c2ccccc2S1(=O)=O	-6%[60.1 µM]	-2%	-10%	/	-1	1%
CSC1=N/C(=C\c2ccccc2F)C(=O)S1	-10%	37%	-4%	11	3	-1%
COc1cc(/C=C2/SC(=S)N(CCC(=O)Nc3ccc(C(=O)O)cc3)C2=O)cc(OC)c1OC	-21%	-10%	56µM*	2	-8	4%
Nn1c(SCc2ccc([N+](=O)[O-])cc2)nnc1-c1n[nH]c2c1CCC2	/	/	/	/	-2	/
